Active and inactive are the calls of the source.
How the values were obtained:
[1] = molecular target: Albumin (Bos taurus) (UniProt P02769); experiment: bovine serum albumin binders on microarray, profiling panel, artefact control for SMM control protein annotation, biochemical, small-molecule microarray, Alexa647 label, 635/667 nm fluorescence (AID 1118); conditions: BSA-A647 binding, fluorescence 635 nm, higher = more signal;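 note: score merges 667 nm emission intensity and signal-to-noise per printed compound spot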
Albumin (Bos taurus), sequence (P02769 whole entry, looked up): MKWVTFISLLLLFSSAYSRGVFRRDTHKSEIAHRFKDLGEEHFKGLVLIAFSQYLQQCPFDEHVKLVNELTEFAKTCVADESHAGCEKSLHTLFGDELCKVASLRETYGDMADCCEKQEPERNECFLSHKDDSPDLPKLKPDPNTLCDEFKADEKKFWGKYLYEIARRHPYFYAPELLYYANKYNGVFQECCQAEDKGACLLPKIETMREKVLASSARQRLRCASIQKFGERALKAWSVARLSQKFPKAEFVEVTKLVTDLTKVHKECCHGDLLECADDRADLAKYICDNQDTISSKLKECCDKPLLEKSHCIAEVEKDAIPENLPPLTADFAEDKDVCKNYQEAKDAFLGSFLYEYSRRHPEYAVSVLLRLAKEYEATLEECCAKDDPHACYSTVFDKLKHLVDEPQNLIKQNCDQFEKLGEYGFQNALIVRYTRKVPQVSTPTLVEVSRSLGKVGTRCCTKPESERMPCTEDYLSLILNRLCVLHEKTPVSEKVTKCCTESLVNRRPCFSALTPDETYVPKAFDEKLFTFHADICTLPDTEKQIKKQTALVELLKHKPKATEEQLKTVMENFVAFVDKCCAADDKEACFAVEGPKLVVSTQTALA

[2] = small-molecule microarray binders of probe aXIP, primary screen, biochemical, NeuroSMM set, 635/667 nm fluorescence (AID 1119); conditions: higher = more signal, called active from +8 up or from −8 down;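 note: probe is the protein aXip251-270 applied at 1 µg/mL to compound-printed slides; binding of probe to printed compounds measured as 667 nm fluorescence plus signal to noise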
[3] = small-molecule binders of probe aNOTCH3, primary screen, biochemical, small-molecule microarray, 635/667 nm fluorescence (AID 1120); conditions: higher = more signal;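 note: probe is a biotin-tagged antibody raised against NOTCH3 rather than NOTCH3 protein; score merges spot fluorescence near 667 nm with spot signal to noise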
[4] = small-molecule binders of probe aNOTCH2, primary screen, biochemical, small-molecule microarray, 635/667 nm fluorescence (AID 1121); conditions: higher = more signal;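 note: score merges feature fluorescence read at 667 nm with its signal to noise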
[5] = molecular target: Carbonic anhydrase 2 (Homo sapiens) (UniProt P00918); experiment: CAII small-molecule binders, profiling panel, biochemical, small-molecule microarray, Alexa647-labelled CAII (AID 1122); conditions: CAII-A647 binding fluorescence, higher = more signal
[6] = COS7 lysate on small-molecule microarray, probe aHis, 635 nm (AID 1123); conditions: COS7 cell lysate, fluorescence, higher = more signal;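 note: z-score combines 667nm fluorescence intensity with signal-to-noise per printed compound spot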
[7] = compound binding in COS7 lysate, probe aLAP1, primary screen, cell lysate, small-molecule microarray (AID 1124); conditions: probe aLAP1, fluorescence, higher = more signal;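 note: lysate comes from COS7 cells expressing LAP1 and is applied at 0.3 µg/mL; score merges spot fluorescence near 667 nm with signal-to-noise over triplicate slides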
[8] = system: Sam68 (KHDRBS1); experiment: Sam68 small-molecule binders, primary screen, biochemical, small-molecule microarray, 635 nm fluorescence (AID 1125); conditions: small-molecule microarray binding, higher = more signal;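 note: score merges 667 nm channel intensity with signal to noise over triplicate slides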
[9] = system: Chordin-like protein 2 (CHRDL2); experiment: CHRDL2 small-molecule binders, primary screen, biochemical, small-molecule microarray, 635 nm fluorescence (AID 1126); conditions: small-molecule microarray binding, fluorescence 635 nm; higher = more signal;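 note: printed compound slides probed with Chrdl2 protein at 4 µg/mL for 1 h at 4 C; score merges 667 nm emission intensity with signal to noise over three replicate slides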
[10] = molecular target: Concanavalin-A (Canavalia ensiformis) (UniProt P02866); experiment: ConA small-molecule binders, primary screen, artefact control for SMM control protein annotation, biochemical, small-molecule microarray, Alexa647 label, 635 nm (AID 1127); conditions: ConA-A647 binding fluorescence, higher = more signal;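 note: z combines 667 nm emission intensity with signal-to-noise across three replicate slides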
Concanavalin-A (Canavalia ensiformis), sequence (P02866 whole entry, looked up): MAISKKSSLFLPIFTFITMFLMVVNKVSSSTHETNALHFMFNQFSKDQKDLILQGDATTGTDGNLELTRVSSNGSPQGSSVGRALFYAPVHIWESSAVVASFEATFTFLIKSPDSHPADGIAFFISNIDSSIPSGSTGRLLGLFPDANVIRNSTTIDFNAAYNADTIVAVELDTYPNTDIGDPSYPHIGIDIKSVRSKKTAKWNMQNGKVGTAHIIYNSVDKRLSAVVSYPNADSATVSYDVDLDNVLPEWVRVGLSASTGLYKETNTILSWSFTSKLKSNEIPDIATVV

SMILES | composite z-score [1] | composite Z-score [2] | composite z-score [3] | composite z-score [4] | composite z-score [5] | composite z-score [6] | composite z-score [7] | composite z-score [8] | composite z-score [9] | composite z-score [10]
CCCN1C(=O)[C@@]2(CCS(=O)(=O)c3ccccc3)N=C(c3ccc(OCCCO)cc3)O[C@H]2c2ccccc21 | -0.676 | -0.113 (inactive) | 0.0833 | -0.0956 | 0.294 | 2.41 | 0.163 | 1.3 | 0.637 | 0.892
Cc1ccc(S(=O)(=O)N2[C@@H](c3ccccc3)C(C(=O)O)=CC[C@H]2c2ccccc2)cc1 | 0.508 | 1.47 (inactive) | -0.0647 | -0.0771 | 0.837 | 2.33 | 0.498 | 0.702 | -0.439 | 0.0991
C[C@@H]1NC(=O)CC=C[C@@H](C)[C@@H]2C=C[C@H](O)[C@@H](COC(=O)[C@H](C)NC(=O)CC=C[C@@H](C)[C@@H]3C=C[C@H](O)[C@@H](COC1=O)O3)O2 | -0.942 | -0.0764 (inactive) | -0.0328 | -0.179 | -0.0551 | -0.384 | -0.0401 | -0.116 | 0.786 | -1.2
C=C(COC)/C(=C/C[C@@H](OC(=O)c1ccncc1)c1ccc(OCCO)cc1)c1cc(C(=O)OC)ccc1OC | 0.655 | 0.345 (inactive) | 0.0631 | -0.0784 | 0.655 | 1.61 | 0.482 | 1.3 | -0.0659 | 1.06
C[C@@H]1CC[C@H]2C(=O)N3[C@@H](CC[C@@H](C)[C@@H]3c3cccc(N4CCOCC4)c3)C(=O)N2[C@H]1c1cccc(N2CCOCC2)c1 | 0.0915 | -0.354 (inactive) | -0.344 | -0.217 | 0.477 | 0.8 | 0.581 | 0.594 | 0.902 | 1.04
[N-]=[N+]=NCc1ccccc1C[C@]1(C(N)=O)N=C(c2ccc(OCCCO)cc2)O[C@H]1c1ccccc1CN=[N+]=[N-] | 1.05 | -0.469 (inactive) | 0.0254 | 0.0256 | 0.667 | 2.16 | 0.641 | 1.31 | -1.12 | 0.991
C=CC[C@]1(C(=O)O)N=C(c2ccc(OCCCO)cc2)O[C@H]1c1ccccc1 | 0.769 | 0.523 (inactive) | -0.0591 | 0.0415 | 0.758 | 2.37 | 0.563 | 0.351 | -0.916 | 0.486
O=C1O[C@H](c2ccccc2)[C@H](c2ccccc2)N2[C@H]1[C@@H](C(=O)NC[C@H](O)c1ccccc1)[C@]1(C(=O)Nc3ccc(C#CC4(O)CCCCCC4)cc31)[C@H]2c1ccc(OCCO)cc1 | 0.579 | 0.248 (inactive) | 0.108 | -0.109 | 0.603 | 1.92 | -0.0049 | 1.31 | 0.088 | 1.16
CCN1C(C)=C(C(=O)OC)[C@@H](c2ccccc2)N2C(=O)[C@](O)(C(=O)OC)[C@@H](c3ccccc3)C(C(=O)c3ccccc3)=C12 | 0.325 | 0.111 (inactive) | 0.541 | -0.112 | 0.401 | 0.915 | 0.629 | 0.723 | 0.309 | 0.352
O=C1NC(=O)C2C1C=CC(C(O)C=Cc1ccc([N+](=O)[O-])cc1)N2Nc1ccccn1 (stereo not given) | -0.0573 | 1.28 (inactive) | 0.0104 | 0.0337 | 0.863 | 1.4 | 1.07 | -0.257 | 1.39 | 0.367
COC(=O)[C@@]1(Cc2ccccc2)[C@H]2c3cc(C(=O)N4CCCC4)n(CCN4CNCC4=O)c3C[C@H]2CN1C(=O)c1ccccc1 | 0.963 | 0.0178 (inactive) | 0.119 | -0.173 | 0.924 | 3.04 | 0.808 | 0.28 | -0.634 | 1.2
O=C1C2C=CC(C(O)c3ccccc3)N(n3cnnc3)C2C(=O)N1Cc1ccccc1 (stereo not given) | 0.878 | 0.0912 (inactive) | 0.0562 | -0.0136 | 0.565 | 0.775 | -0.333 | -0.493 | 0.0921 | 0.161
C=C(CCCC)/C(=C/C[C@@H](OC(=O)c1ccncc1)c1ccc(CO)o1)c1cnc2ccccc2c1 | 0.667 | 1.04 (inactive) | 0.382 | 0.0626 | 0.956 | 2.33 | 0.405 | 1.31 | 1.45 | 1.18
COCCOC(=O)N1C(=O)[C@@]2(c3cc(C#CCNC(N)=O)ccc31)[C@H](c1ccccc1OCCO)N1[C@H](c3ccccc3)[C@H](c3ccccc3)OC(=O)[C@H]1[C@@H]2C(=O)NC[C@H](O)c1ccccc1 | 0.679 | 0.25 (inactive) | 0.163 | -0.113 | 0.681 | 2.12 | 0.717 | 1.28 | 0.0781 | 1.08
CO[C@H]1O[C@H](CO)[C@@H](OC(=O)CCc2ccccc2)[C@@H]2OC(=O)[C@H](Cc3cccc(Br)c3)C/C=C/C[C@@H](Cc3cccc(Br)c3)C(=O)O[C@@H]12 | 0.803 | 0.258 (inactive) | -0.15 | -0.114 | 0.76 | 1.04 | 0.0054 | 0.7 | -1.41 | 0.014
CO[C@H]1COC(=O)[C@H](C)NC(=O)CC=C[C@@H](C)[C@H](NS(=O)(=O)c2ccc(C)cc2)COC(=O)[C@@H](OCc2ccccc2)C=C[C@@H]1C | 0.228 | 0.0585 (inactive) | -0.0932 | -0.154 | -0.367 | -0.959 | -0.659 | 0.133 | 1.03 | -0.333
COc1ccc(C(O)C2C=CC3C(=O)N(C)C(=O)C3N2N2CCCCC2)cc1OCc1ccccc1 (stereo not given) | 0.728 | 0.248 (inactive) | 0.13 | -0.0546 | 0.38 | 1.71 | 0.445 | 1.29 | -0.651 | 1.12
COC(=O)C1=CC(c2ccc(CO)cc2)=CC(c2cccs2)N(Cc2cccc(OC(F)(F)F)c2)C=C1C(=O)OC (stereo not given) | 1.09 | 0.639 (inactive) | 0.0979 | -0.101 | 0.671 | 2.76 | 0.641 | 1.34 | -0.602 | 1.18
CCOC(=O)C[C@H]1[C@H](OC(=O)c2ccccc2-c2ccccc2)[C@@H](NC(=O)c2ccc(-c3ccccc3)cc2)c2cc(OCCCO)ccc2N1C(=O)Cc1ccc(OC)cc1 | 0.0867 | 0.0368 (inactive) | 0.0193 | -0.0759 | -0.0176 | 0.416 | -0.0563 | 0.406 | 0.335 | 0.398
C[C@H]1NC(=O)[C@@H](C)NC(=O)[C@@]23C(=O)N[C@@H](Cc4ccccc4)C2[C@H](C)[C@@]2(C)O[C@H]2C3/C=C/C/C=C\CNC1=O (stereo not given in full) | -0.631 | 0.0894 (inactive) | -0.195 | -0.126 | 0.502 | -0.482 | -0.599 | -0.344 | 0.274 | -0.888
COc1ccc(CCNC(=O)[C@@]2(c3ccc([N+](=O)[O-])cc3)CC(=O)N(C(C)C)[C@@H]2c2ccc(CO)cc2)cc1 | 0.0638 | 0.265 (inactive) | -0.331 | -0.154 | 0.748 | 0.462 | 0.451 | -0.549 | -2.5 | -0.895
O=C1O[C@@H](c2ccccc2)[C@@H](c2ccccc2)N2[C@@H](c3ccccc3OCCO)[C@]3(C(=O)Nc4ccc(C#CC5=CCCCC5)cc43)[C@@H](C(=O)O)[C@H]12 | 0.664 | -0.114 (inactive) | 0.0563 | -0.0391 | 0.549 | 1.67 | 0.659 | 1.33 | -0.241 | 1.08
CC(C)N1CC=CC23O[C@@H]4/C=C\CCCOC(=O)C4[C@H]2C(=O)N(CCO)[C@@H]3C1=O (stereo not given in full) | 0.767 | 1.95 (inactive) | -0.0918 | -0.0874 | 0.893 | 0.572 | 1.43 | 0.534 | -1.4 | 0.329
CC(C)CN1C(=O)[C@@]2(Cc3ccccc31)c1ccccc1C(=O)N(C1CCCCC1)[C@H]2c1ccc(CO)cc1 | -0.436 | 0.439 (inactive) | -0.0647 | -0.0433 | 0.781 | 0.878 | 1.23 | -0.18 | -1.43 | -1.42
COCCOC(=O)N1C(=O)[C@@]2(c3cc(C#CCCO)ccc31)[C@H](c1ccc(OCCO)cc1)N1[C@H](c3ccccc3)[C@H](c3ccccc3)OC(=O)[C@H]1[C@@H]2C(=O)NC[C@H](O)c1ccccc1 | -0.525 | 0.463 (inactive) | 0.272 | -0.146 | 0.484 | 1.78 | 0.54 | 1.29 | 0.716 | 1.05
CN(C)C(=O)[C@@]1(Cc2ccccc2N=[N+]=[N-])N=C(c2ccc(OCCCO)cc2)O[C@H]1c1ccccc1CN=[N+]=[N-] | 0.972 | 0.478 (inactive) | 0.293 | 0.215 | 0.622 | 3.13 | 1.12 | 1.29 | -0.393 | 1.2
CCOC(=O)C1=CCC(c2cccc3ccccc23)N(S(=O)(=O)c2ccc(C)cc2)C1 (stereo not given) | 0.816 | 0.494 (inactive) | 0.056 | -0.0731 | 0.401 | 1.41 | 0.117 | 1.12 | 0.341 | 1.08
Cc1ccc(S[C@]2(C(=O)NCCN3CCOCC3)CC(=O)N(C3Cc4ccccc4C3)[C@@H]2c2ccc(CO)cc2I)cc1 | 0.545 | 2.61 (inactive) | -0.0903 | 0.116 | 0.576 | 1.42 | 0.39 | 0.458 | -2.56 | -0.587
C=CC[C@@]12N=C(c3ccc(OCCCO)cc3)O[C@@H]1c1ccccc1CN(Cc1ccccc1)C2=O | 0.127 | 0.999 (inactive) | 0.0242 | -0.053 | 0.496 | 1.96 | 0.377 | 1.29 | 0.213 | 1.02

From PubChem BioAssay
